# Shown are actives, neighbours in structure and some others; about 11% of the full set was active somewhere.
# G9a block – blocks human histone lysine methyltransferase G9a; G9a H3K9 monomethylation, AlphaScreen, 2 h; Potency, µM (titrated, usually from 102 µM), for inactives: at the highest dose activity, negative = inhibition, actives largely listed as inhibitors; Q96KQ7; actives 8.8% (n = 350,000); further: on the % scale 0 is the no-effect control and ±100 the full control effect; nearly all actives have a fitted effect of over 75% in size
# Target sequence (Q96KQ7 913-1193 limits assumed): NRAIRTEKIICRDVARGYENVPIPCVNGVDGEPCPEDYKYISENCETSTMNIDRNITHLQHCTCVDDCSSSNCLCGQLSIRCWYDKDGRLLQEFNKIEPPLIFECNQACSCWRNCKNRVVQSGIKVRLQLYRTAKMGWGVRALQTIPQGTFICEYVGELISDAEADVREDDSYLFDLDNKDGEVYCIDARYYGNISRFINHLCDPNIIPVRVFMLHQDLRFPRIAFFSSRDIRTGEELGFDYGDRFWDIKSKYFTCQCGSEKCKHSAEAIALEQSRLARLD
#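 Readings reflect AlphaScreen signal from monomethyl-H3K9 antibody detection. HMT at 20 nM; substrate b-H3K9 500 nM; cofactor SAM 20 uM; 2 h RT reaction; compounds tested as titrations in qHTS with 15 min preincubation.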
# HP1b binding inh – HP1-beta chromodomain-methylated histone interaction inhibition; P83916; AlphaScreen HP1-beta / biotin-H3K9me3 peptide binding; Potency, µM (titrated, usually from 114 µM), for the others: top-dose activity change, negative = inhibition, hits mostly inhibitors; actives 0.56% (n = 390,000); AID 540317; further: nearly all actives have a fitted effect of over 70% in size
# Target sequence (P83916 whole entry, looked up): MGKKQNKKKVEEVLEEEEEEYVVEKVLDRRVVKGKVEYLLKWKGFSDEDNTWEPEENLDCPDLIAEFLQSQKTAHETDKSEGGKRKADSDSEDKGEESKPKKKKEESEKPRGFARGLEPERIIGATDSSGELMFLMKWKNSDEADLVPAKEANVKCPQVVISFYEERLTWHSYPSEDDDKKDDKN
#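 AlphaScreen: HP1-beta (50 nM) preformed 30 min with biotin-H3(1-18)K9me3 peptide (50 nM) in PBS pH 7.4, 0.01% Tween-20. Compound added for 30 min at RT, then streptavidin donor/nickel chelate acceptor beads (10 ug/mL) for 30 min.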
# JMJD2A Tudor – JMJD2A Tudor domain (human) inhibition. O75164. AlphaScreen JMJD2A-Tudor / H3K4me3 peptide binding. Potency, µM (doses to about 114 µM), for inactives: at the top dose activity change, negative = inhibition, usual class: inhibitors. actives 4.4% (n = 390,000); further: on the % scale 0 is the no-effect control and ±100 the full control effect; nearly all actives have a fitted effect of over 50% in size
# L3MBTL1 inh – inhibitors of human L3MBTL1; AlphaScreen L3MBTL1–H3K9me1 peptide binding; Potency, µM (top dose mostly 57.1 µM), without a hit: top-dose activity, negative = inhibition, usual class: inhibitors; actives 0.66% (n = 230,000); AID 485360; further: on the % scale 0 is the no-effect control and ±100 the full control effect; nearly all actives have a fitted effect of over 60% in size
#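 L3MBTL1 (50 nM) pre-complexed 30 min with biotinylated H3(1-15)K9me1 peptide (75 nM), then compounds added for 30 min at room temperature; AlphaScreen streptavidin donor/nickel chelate acceptor beads (10 ug/mL final) read after 30 min dark incubation.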
# BAZ2B inh – blocks human BAZ2B; Potency, µM (series often up to 114 µM), for inactives: top-dose activity change, negative = inhibition, actives largely listed as inhibitors; AID 504333; Q9UIF8; AlphaScreen BAZ2B-H3K14Ac peptide displacement; actives 4.4% (n = 360,000); further: on the % scale 0 is the no-effect control and ±100 the full control effect; nearly all actives have a fitted effect of over 60% in size
#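 Compounds, titrated to a top concentration of 110 uM, were incubated 30 min at room temperature with preformed BAZ2B/acetyl-K14 H3 peptide complex (50 nM each). Proximity signal was measured by AlphaScreen after 20 min with beads.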
# An asterisk follows results filed as active; ? = inconclusive; . = not tested or not shown; [ ] = another dose, or the depositor's remark. The call rests on the fitted dose curve; in most records, active means well fitted inhibition curve with a large enough effect; inconclusive means small, poorly fitted or top-dose-only effect; inactive means no such curve, though single readings can be large or run the other way. Potency means the concentration at half of the fitted maximal effect.
SMILES,G9a block,HP1b binding inh,JMJD2A Tudor,L3MBTL1 inh,BAZ2B inh
O=C1Nc2ccccc2C12OCC(COc1ccc(Cl)cc1)O2 (centres undefined),-7%[12.7 µM],-18%,79µM*,.,10%
COC(=O)c1ccc(CN(Cc2ccc(OC)c(OC)c2)S(=O)(=O)c2ccc(F)c(C(=O)Nc3cc(C)ccc3C)c2)cc1,-21%[59 µM],35%,-11%,.,-9%
CC(=O)N[C@@H](Cc1c[nH]c2ccccc12)C(=O)OCC(=O)Nc1ccc2c(c1)OCO2,.,26%,-30%,.,.
COc1cccc(C(=O)NCCS(=O)(=O)N2CCCCC2)c1,11µM*,22%,-3%,-4%,12%
COc1ccc2[nH]c(C)c(CCN3C(=O)OC(C)(C)C3(C)O)c2c1 (centres undefined),-24%[59 µM],11%,-33%,-5%,-6%
O=C(NCc1ccc2c(c1)OCO2)c1cccc(C(=O)NCc2ccc3c(c2)OCO3)c1,18%[59 µM],23%,-21%,-6%,.
Cc1ccc(S(=O)(=O)c2nc(-c3ccco3)oc2N2CCC(C)CC2)cc1,.,-6%,?,.,10µM*
CSc1nc2sc3c(c2c(=O)n1-c1ccc(F)c(Cl)c1)CCN(C(C)=O)C3,-5%[59 µM],14%,-15%,.,-1%
COCC(C)n1c(-c2ccc3c(c2)NC(=O)CO3)csc1=Nc1ccc(OC(F)F)cc1 (centres undefined),-4%[12.7 µM],?,?,.,13µM*
O=C1c2ccccc2-c2onc3c(N4CCN(C5CCCCC5)CC4)cc(NCCO)c1c23,-43%[59 µM],?,?,.,32µM*
O=C(COc1cc(F)ccc1[N+](=O)[O-])Nc1cccc(S(=O)(=O)NC2=NCCC2)c1,3.2µM*,21%,-3%,4%,6%
N#Cc1ccccc1-c1ccc2ncnc(NCCN3CCOCC3)c2c1,-32%[0.501 µM],.,.,.,.
COc1ccc(N(C(=O)c2ccccc2)S(=O)(=O)c2ccc3c(c2)n(C)c(=O)n3C)cc1,0%[59 µM],7%,-26%,.,-36%
CCN(CC)c1ccc(NC(=O)CSc2ccsc2[N+](=O)[O-])c(C)c1,?,?,22µM*,?,32µM*
O=C(COc1ccccc1)NC(=S)N1CCc2ccccc21,28µM*,-5%,-25%,-1%,-35%
Fc1ccc(C2=Nn3c(Cc4ccccc4)nnc3SC2)cc1,4%,27%,-13%,-3%,0%
O=C(CSc1ccc(-c2ccccc2)nn1)N1CCN(c2ccccc2)CC1,-1%,16%,-11%,3%,16%
COc1ccc(-c2ccc(CCC(=O)O)n2CC(=O)Nc2cccc(Cl)c2C)cc1,?,-2%,-28%,.,?
O=C(NC(=S)Nc1ccccc1Br)c1ccco1,45µM*,10%,-13%,.,3%
CC(=O)n1nc(-c2ccccc2)nc1NCc1ccc(N(C)C)cc1,-128%[59 µM],?,35µM*,-19%,25µM*
CCN(C(=S)NC(=O)C1CC1)c1ccccc1,35µM*,12%,-13%,.,-22%
CC(NCCOCCOc1ccccc1)c1ccccc1 (centres undefined),9%[59 µM],32%,13%,3%,0%
O=C(Nc1cccc(S(=O)(=O)NC2=NCCC2)c1)c1ccccc1,.,34%,-4%,8%,.
COc1cc(N=Cc2c(CO)cnc(C)c2O)cc(OC)c1OC,-8%,39%,?,-3%,-27%
O=C(Nc1cccc(Br)c1)Nc1nc2c(s1)CCCCCC2,-20%[59 µM],18%[57 µM],-8%,.,1%
SMILES,G9a block,HP1b binding inh,JMJD2A Tudor,L3MBTL1 inh,BAZ2B inh
COc1ccc(N2CCN(c3nc(Cl)nc(N4CCOCC4)n3)CC2)cc1,7.9µM*,-26%,?,?,-7%
COC(=O)c1ccc(-c2ccc(/C=N/N3C(=O)C4C5C=CC(C6CC56)C4C3=O)o2)cc1 (centres undefined),7.9µM*,-1%,?,-13%,56µM*
COc1ccc(NS(=O)(=O)c2ccc3nc(-c4ccccc4)[nH]c3c2)cc1,9%[59 µM],44%,0%,.,2%
Cc1ccc(NC(=O)CN2CCN(Cc3ccccc3)CC2)c(Br)c1,?,?,7.1µM*,-17%,7%[0.457 µM]
CC(C)N1C(=O)/C(=C\c2nc3ccccc3c(=O)n2-c2ccccc2)c2ccccc21,?,?,35µM*,-29%,10µM*
Cc1nc(NC(=O)c2ccc(Cl)cc2)sc1-c1csc(Nc2cccc(F)c2)n1,50µM*,.,.,-10%,-3%[57.1 µM]
CCOc1c(O)ccc(/C=C2\SC(=S)NC2=O)c1[N+](=O)[O-],14µM*,?,?,?,40µM*
Cc1c(C(=O)Nc2ccc(F)cc2F)oc2ccc3c(c12)C(=O)CC(C)(C)O3,-33%[59 µM],18%,-15%,.,?
COCCCNC(=S)N/N=C/c1ccccc1O,.,43%,56µM*,?,10µM*
COc1cc(N=Nc2c(C)n(C)n(-c3ccccc3)c2=O)ccc1N,50µM*,11%,-10%,.,-25%
CC(C)N1C(=O)C(Cc2nc3ccccc3c(=O)n2-c2ccccc2)c2ccccc21 (centres undefined),.,2%,-23%,-3%,?
CN(CCO)c1nc(-c2cccs2)nc2ccccc12,.,29%,-18%,.,.
c1ccc(-c2nc(N3CCCCCC3)c3ccccc3n2)nc1,-31%,36%,?,?,50µM*
Cn1c(SCc2ccccc2)nnc1-c1ccncc1,?,23%,-12%,4%,-11%
COc1ccccc1OCC(=O)Nc1cccc(S(=O)(=O)NC2=NCCCCC2)c1,-34%,15%,-14%,4%,3%
CCOc1ccc(/C=N/OCC(=O)NCc2ccc3c(c2)OCO3)cc1OC,40µM*,14%,-15%,4%,2%
N#C/C(=C/c1ccc(-c2ccccc2[N+](=O)[O-])o1)C(N)=O,-39%,24%,-9%,-1%,-17%
O=C(O)c1ccc(Cn2cc(/C=C\[N+](=O)[O-])c3ccccc32)o1,40µM*,6%,-24%,-19%,?
Cc1ccc(NC(=O)c2ncn(CC(=O)N[C@H](C)c3cccc4ccccc34)n2)cc1C,.,21%,-24%,8%,.
CCC(=O)N(CC)C1=C(O)c2ccccc2C(=O)C1=O,1µM*,?,5.6µM*,-11%,45µM*
COc1ccccc1/C=C\C(=O)NCC(=O)N/N=C(/C)c1cccc([N+](=O)[O-])c1,79µM*,53%,-7%,.,4%
Cc1ccccc1OCC(=O)Nc1ccccc1OCc1cc(=O)n2ccccc2n1,1%[59 µM],32%[57 µM],1%,.,8%
COCCN(C(=O)CSc1nnc(Nc2ccccc2F)s1)c1c(N)n(Cc2ccccc2)c(=O)[nH]c1=O,14µM*,3%,-16%[57.1 µM],.,-2%
COc1ccc2ccccc2c1-c1sc(Nc2ccccc2)n[n+]1-c1ccc(F)cc1,50µM*,?,40µM*,-12%,32µM*
Cc1nc2c(nnn2Cc2ccccc2)c(=O)[nH]1,?,?,8.9µM*,.,.
O=C(NCc1ccccc1)c1ccc2c(c1)sc1nc(-c3ccc(F)cc3)cn12,6%[59 µM],67%,-14%,.,-14%
O=C(CN1CCN(Cc2ccccc2)CC1)Nc1ccc2c(c1)CCC2,?,23%,-10%,8%,-27%

# Assay outcomes as filed in PubChem BioAssay.
